The source made the active and inactive calls. Rule for the calls: active = hit-call score of the fitted dose curve at least 0.9, where 1 is the maximum; inactive = score below 0.9.
Legend:
[1] = target: CCAAT/enhancer-binding protein beta (Homo sapiens) (UniProt P17676); experiment: ATG_C_EBP_CIS: Attagene CIS-FACTORIAL HepG2 Assay for human CCAAT/Enhancer Binding Protein (C/EBP) beta (AID 2282927); settings: HepG2 Attagene cis-factorial transcription factor reporter; actives raise or lower the signal
Summary of the method: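 HepG2 transiently transfected with multiplexed reporter units under cis-regulatory promoters reporting endogenous C/EBPb activity. After 24 h exposure, reporter mRNA assayed by RT-PCR, fluorescent labelling, HpaI digestion and capillary electrophoresis; bidirectional fitting versus DMSO.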

[2] = ATG_CMV_CIS: Attagene CIS-FACTORIAL HepG2 Assay for human CMV (Internal Marker) (AID 2282928); settings: HepG2 CMV promoter reporter, transcription factor profiling; actives raise or lower the signal;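 note: endpoint acts as a background internal control marker rather than a target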
Summary of the method: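 CMV internal-marker background readout in transiently transfected HepG2 cells bearing cis-regulated reporter units. Reporter mRNA is measured 24 h after dosing by RT-PCR and capillary electrophoresis, with bidirectional fitting against DMSO.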

[3] = ATG_AP_1_CIS: Attagene CIS-FACTORIAL HepG2 Assay for human Activator Protein 1 (AP-1) (AID 2282931); settings: HepG2 Attagene cis-factorial AP-1 reporter mRNA; actives raise or lower the signal
Summary of the method: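 After 24 h incubation with test chemical, RNA from transfected HepG2 cells was reverse-transcribed, amplified, fluorescently labelled and digested before capillary electrophoresis. Reporters were driven by cis-regulatory promoters; activity fitted bidirectionally versus DMSO.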

[4] = ATG_AP_2_CIS: Attagene CIS-FACTORIAL HepG2 Assay for human Activator Protein 2 (AP-2) (AID 2282932); settings: HepG2 AP-2 cis-reporter, Attagene transcription factor profiling; actives raise or lower the signal
Summary of the method: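 HepG2 cells transiently transfected with cis-element reporter units and exposed for 24 h. Reporter mRNA measured by RT-PCR, FAM labelling, HpaI digestion and capillary electrophoresis. Changes in either direction fitted relative to DMSO.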

[5] = ATG_BRE_CIS: Attagene CIS-FACTORIAL HepG2 Assay for human Bone Morphogenetic Protein (BMP) Response Element (BRE) (AID 2282933); settings: HepG2 BMP response element reporter, Attagene transcription factor profiling; actives raise or lower the signal
Summary of the method: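 A HepG2 multiplex reporter system measured inducible reporter mRNA 24 h post-dosing. Detection: RT-PCR, 6-FAM primer extension, HpaI digestion, capillary electrophoresis. Activity fitted bidirectionally relative to DMSO.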

[6] = ATG_E_Box_CIS: Attagene CIS-FACTORIAL HepG2 Assay for human Enhancer Box (E-box) (AID 2282936); settings: HepG2 E-box cis-reporter transcription, actives raise or lower the signal
Summary of the method: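 HepG2 cells transiently transfected with multiplexed cis-element reporter units, dosed 24 h; reporter mRNA quantified by RT-PCR, 6-FAM labelling, HpaI digestion and capillary electrophoresis. E-box (USF1) signal fitted bidirectionally vs DMSO.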

[7] = ATG_M_61_CIS: Attagene CIS-FACTORIAL HepG2 Assay for M61 Transcription Factor (Internal Marker) (AID 2282937); settings: HepG2 Attagene CIS-FACTORIAL M61 internal marker reporter; actives raise or lower the signal
Summary of the method: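 Using transiently transfected HepG2 liver cells, reporter transcript levels were assessed 24 h post-dosing by RT-PCR and capillary electrophoresis. Changes in either direction were fitted relative to DMSO controls.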

[8] = ATG_EGR_CIS: Attagene CIS-FACTORIAL HepG2 Assay for human Early Growth Response 1 (EGR1) (AID 2282938); settings: HepG2 Attagene CIS-FACTORIAL EGR reporter mRNA; actives raise or lower the signal
Summary of the method: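 Fluorescent capillary-electrophoresis signal of reporter cDNA fragments serves as read-out. HepG2 cells bear transiently transfected cis-promoter reporter units and are exposed 24 h; gain- or loss-of-signal is fitted against DMSO.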

[9] = ATG_Ets_CIS: Attagene CIS-FACTORIAL HepG2 Assay for human Erythroblast Transformation Specific (ETS) (AID 2282941); settings: HepG2 ETS cis-reporter transcription, actives raise or lower the signal
Summary of the method: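 HepG2 cells transfected with multiple cis-regulated reporter units measuring endogenous ETS-driven transcription, 24 h after dosing. Reporter mRNA quantified by RT-PCR with capillary electrophoresis; bidirectional fit relative to DMSO.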

[10] = ATG_FoxO_CIS: Attagene CIS-FACTORIAL HepG2 Assay for human Forkhead box O (FoxO) (AID 2282943); settings: HepG2 Attagene cis-reporter, FoxO element, mRNA; actives raise or lower the signal
Summary of the method: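 HepG2 cells transiently transfected with cis-element-driven reporter units report endogenous FoxO activity. After 24 h chemical exposure, reporter mRNA quantified by RT-PCR, fluorescent labeling, HpaI digestion and capillary electrophoresis; bidirectional fit versus DMSO.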

[11] = ATG_GATA_CIS: Attagene CIS-FACTORIAL HepG2 Assay for human GATA Binding Protein (AID 2282944); settings: HepG2 GATA cis-element reporter, Attagene multiplex mRNA; actives raise or lower the signal
Summary of the method: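 Transfected cis-reporter HepG2 cells were treated with chemicals for 24 hours. Total RNA was then converted to cDNA, amplified with reporter-specific primers and analysed by fluorescent capillary electrophoresis, using DMSO-treated wells as baseline.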

[12] = ATG_ISRE_CIS: Attagene CIS-FACTORIAL HepG2 Assay for human Interferon Regulatory Factor 1 (IRF1) binding to an Interferon-Stimulated Response Element (ISRE) (AID 2282948); settings: HepG2 ISRE cis-reporter (Attagene), mRNA transcription readout; actives raise or lower the signal
Summary of the method: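 Transiently transfected HepG2 cells carrying cis-element reporter units, dosed 24 hours. Reporter mRNA quantified by RT-PCR, fluorescent primer extension, HpaI digestion and capillary electrophoresis. Bidirectional fitting relative to DMSO.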

[13] = ATG_M_06_CIS: Attagene CIS-FACTORIAL HepG2 Assay for M06 Transcription Factor (Internal Marker) (AID 2282950); settings: HepG2 Attagene CIS-FACTORIAL M06 internal marker reporter; actives raise or lower the signal
Summary of the method: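 Cells (HepG2, transiently carrying cis-driven reporter units) receive chemical for 24 h before RNA isolation. Reporter cDNA is PCR-amplified, FAM-labelled by primer extension, HpaI-digested and sized on a capillary analyser.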

[14] = ATG_MRE_CIS: Attagene CIS-FACTORIAL HepG2 Assay for human Metal Responsive Element (MRE) (AID 2282954); settings: HepG2 MRE cis-reporter transcription, Attagene multiplex; actives raise or lower the signal
Summary of the method: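 HepG2 cells transiently transfected with cis-element-driven reporter units; mRNA measured 24 h after dosing. Reporter transcripts quantified by RT-PCR, FAM labelling, HpaI digestion and capillary electrophoresis; bidirectional fit versus DMSO.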

[15] = target: Paired box protein Pax-6 (Homo sapiens) (UniProt P26367); experiment: ATG_Pax6_CIS: Attagene CIS-FACTORIAL HepG2 Assay for human Paired Box 6 (PAX6) (AID 2282956); settings: HepG2 CIS-FACTORIAL PAX6 reporter transcription, RNA readout; actives raise or lower the signal
Summary of the method: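 HepG2 cells transiently transfected with cis-promoter-driven multiplexed reporter units sensing endogenous transcription factor activity; 24 h chemical exposure. Reporter mRNA quantified by RT-PCR, 6-FAM labelling, HpaI digestion and capillary electrophoresis; bidirectional fit versus DMSO baseline.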

[16] = target: Transcription factor Sp1 (Homo sapiens) (UniProt P08047); experiment: ATG_Sp1_CIS: Attagene CIS-FACTORIAL HepG2 Assay for human Specificity Protein 1 (Sp1) (AID 2282961); settings: HepG2 Sp1 cis-reporter transcription, actives raise or lower the signal
Summary of the method: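 After transient transfection of HepG2 cells with cis-promoter reporter units and 24 h chemical treatment, reporter transcripts were quantified by RT-PCR and capillary electrophoresis fluorescence. Gain- and loss-of-signal fitted against DMSO.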

[17] = ATG_SREBP_CIS: Attagene CIS-FACTORIAL HepG2 Assay for human Sterol Regulatory Element Binding (SREBP) (AID 2282962); settings: HepG2 Attagene cis-factorial SREBP reporter, mRNA; actives raise or lower the signal
Summary of the method: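 HepG2 cells transiently transfected with multiplexed cis-promoter reporter units sensing endogenous transcription factors; reporter mRNA measured 24 h after dosing by RT-PCR, 6-FAM labeling, HpaI digestion and capillary electrophoresis. Bidirectional fit versus DMSO.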

[18] = target: Signal transducer and activator of transcription 3 (Homo sapiens) (UniProt P40763); experiment: ATG_STAT3_CIS: Attagene CIS-FACTORIAL HepG2 Assay for human Signal Transducer and Activator of Transcription 3 (STAT3) (AID 2282963); settings: HepG2, Attagene cis-factorial STAT3 reporter transcription; actives raise or lower the signal
Summary of the method: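 HepG2 cells transiently transfected with multiple cis-element-driven reporter units report endogenous transcription factor activity. After 24 h compound exposure, reporter mRNA is measured by RT-PCR, 6-FAM labelling, HpaI digestion and capillary electrophoresis. Fitted bidirectionally versus DMSO.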

[19] = ATG_TAL_CIS: Attagene CIS-FACTORIAL HepG2 Assay for human TAL Basal Promoter (AID 2282966); settings: HepG2 Attagene cis-factorial TAL promoter reporter; actives raise or lower the signal;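 note: background control endpoint measuring basal TAL promoter reporter mRNA not a specific factor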
Summary of the method: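 RT-PCR plus capillary electrophoresis quantifies reporter mRNA induction in transiently transfected HepG2 cells after 24 h chemical treatment. DMSO serves as negative control and baseline for bidirectional fitting.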

[20] = target: X-box-binding protein 1 (Homo sapiens) (UniProt P17861); experiment: ATG_Xbp1_CIS: Attagene CIS-FACTORIAL HepG2 Assay for human X-box Binding Protein 1 (XBP1) (AID 2282972); settings: HepG2 XBP1 cis-element reporter, Attagene multiplex; actives raise or lower the signal
Summary of the method: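 HepG2 cells transiently transfected with multiple cis-element reporter units report endogenous TF activity; 24 h exposure, then reporter mRNA measured by RT-PCR, 6-FAM labelling, HpaI digestion and capillary electrophoresis. Bidirectional fitting versus DMSO.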

Measured: outcome

X-box-binding protein 1 (Homo sapiens), sequence (P17861 whole entry, looked up): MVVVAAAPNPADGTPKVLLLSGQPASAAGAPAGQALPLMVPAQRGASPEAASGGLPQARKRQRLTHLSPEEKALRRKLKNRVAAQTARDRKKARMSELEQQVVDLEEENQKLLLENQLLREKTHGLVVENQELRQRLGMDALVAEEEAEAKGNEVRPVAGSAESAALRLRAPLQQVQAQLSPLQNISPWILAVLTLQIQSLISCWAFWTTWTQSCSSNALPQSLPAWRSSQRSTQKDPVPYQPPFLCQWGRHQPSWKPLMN
Transcription factor Sp1 (Homo sapiens), sequence (P08047 whole entry, looked up): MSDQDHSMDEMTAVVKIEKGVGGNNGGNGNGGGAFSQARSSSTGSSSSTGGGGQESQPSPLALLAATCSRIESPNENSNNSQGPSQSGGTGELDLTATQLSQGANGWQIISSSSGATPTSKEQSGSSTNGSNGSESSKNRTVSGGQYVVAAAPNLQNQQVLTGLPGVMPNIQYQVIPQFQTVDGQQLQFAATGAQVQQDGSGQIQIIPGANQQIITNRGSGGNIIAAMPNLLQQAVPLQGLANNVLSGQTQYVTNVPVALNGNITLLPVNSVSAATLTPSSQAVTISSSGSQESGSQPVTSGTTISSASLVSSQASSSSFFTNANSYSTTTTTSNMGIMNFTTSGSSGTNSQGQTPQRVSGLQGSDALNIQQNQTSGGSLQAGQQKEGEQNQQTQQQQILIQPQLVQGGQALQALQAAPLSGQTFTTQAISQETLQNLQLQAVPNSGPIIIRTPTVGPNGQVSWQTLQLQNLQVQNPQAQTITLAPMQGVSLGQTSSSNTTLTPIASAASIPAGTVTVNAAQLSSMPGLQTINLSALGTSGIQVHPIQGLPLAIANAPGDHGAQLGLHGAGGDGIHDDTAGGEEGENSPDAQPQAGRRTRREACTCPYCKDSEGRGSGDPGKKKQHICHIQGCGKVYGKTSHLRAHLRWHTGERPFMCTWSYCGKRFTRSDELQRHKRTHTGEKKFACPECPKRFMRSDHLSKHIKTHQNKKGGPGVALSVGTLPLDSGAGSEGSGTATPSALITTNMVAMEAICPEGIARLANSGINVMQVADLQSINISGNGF
CCAAT/enhancer-binding protein beta (Homo sapiens), sequence (P17676 whole entry, looked up): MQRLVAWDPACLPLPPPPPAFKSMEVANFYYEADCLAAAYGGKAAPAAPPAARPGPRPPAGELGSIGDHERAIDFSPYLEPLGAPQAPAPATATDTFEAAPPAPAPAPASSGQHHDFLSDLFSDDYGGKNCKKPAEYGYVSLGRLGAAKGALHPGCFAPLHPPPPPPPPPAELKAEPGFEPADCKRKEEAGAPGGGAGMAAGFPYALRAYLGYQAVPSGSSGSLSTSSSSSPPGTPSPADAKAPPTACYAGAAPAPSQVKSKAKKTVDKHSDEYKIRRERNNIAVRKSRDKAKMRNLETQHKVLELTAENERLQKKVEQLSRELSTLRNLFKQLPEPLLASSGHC
Signal transducer and activator of transcription 3 (Homo sapiens), sequence (P40763 whole entry, looked up): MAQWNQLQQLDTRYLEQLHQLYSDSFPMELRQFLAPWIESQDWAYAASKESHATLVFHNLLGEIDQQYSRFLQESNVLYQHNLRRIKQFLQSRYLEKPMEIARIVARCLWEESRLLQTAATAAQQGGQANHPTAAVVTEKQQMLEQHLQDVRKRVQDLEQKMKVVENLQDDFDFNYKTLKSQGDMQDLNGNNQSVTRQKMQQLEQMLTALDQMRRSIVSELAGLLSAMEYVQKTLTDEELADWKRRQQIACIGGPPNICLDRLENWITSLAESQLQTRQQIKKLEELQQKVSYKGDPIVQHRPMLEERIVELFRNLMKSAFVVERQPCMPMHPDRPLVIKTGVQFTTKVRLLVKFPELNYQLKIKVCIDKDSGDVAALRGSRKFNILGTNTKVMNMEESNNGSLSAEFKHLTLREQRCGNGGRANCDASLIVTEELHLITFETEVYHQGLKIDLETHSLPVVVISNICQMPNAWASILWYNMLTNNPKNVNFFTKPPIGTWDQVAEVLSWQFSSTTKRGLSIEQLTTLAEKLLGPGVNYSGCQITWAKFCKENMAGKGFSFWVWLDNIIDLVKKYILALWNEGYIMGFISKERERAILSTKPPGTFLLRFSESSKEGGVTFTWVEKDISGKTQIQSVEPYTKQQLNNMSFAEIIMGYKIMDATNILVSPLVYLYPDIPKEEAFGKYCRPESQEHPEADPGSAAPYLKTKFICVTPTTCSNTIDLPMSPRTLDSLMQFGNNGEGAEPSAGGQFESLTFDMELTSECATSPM
Paired box protein Pax-6 (Homo sapiens), sequence (P26367 whole entry, looked up): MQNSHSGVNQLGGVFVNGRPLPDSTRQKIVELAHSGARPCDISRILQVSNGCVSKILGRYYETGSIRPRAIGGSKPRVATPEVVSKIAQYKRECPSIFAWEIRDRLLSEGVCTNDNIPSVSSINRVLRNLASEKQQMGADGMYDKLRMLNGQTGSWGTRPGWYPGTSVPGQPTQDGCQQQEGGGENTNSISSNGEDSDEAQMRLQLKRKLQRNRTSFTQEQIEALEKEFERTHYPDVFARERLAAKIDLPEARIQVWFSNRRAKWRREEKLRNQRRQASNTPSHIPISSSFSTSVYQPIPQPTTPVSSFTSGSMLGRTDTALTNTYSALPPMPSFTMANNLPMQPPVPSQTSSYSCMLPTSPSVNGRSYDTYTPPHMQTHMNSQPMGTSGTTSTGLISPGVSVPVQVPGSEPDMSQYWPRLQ

CN1CCCC1
inactive: all assays above

[O-][n+]1ccc(Cl)cc1
inactive: all assays above

O=C(O)c1cc(Cl)cc(Cl)c1O
inactive: all assays above

CCC(C)=NO
inactive: all assays above
